# Test results as given in PubChem BioAssay AID504329 (Southern Research Specialized Biocontainment Screening …, 2011).
# Screen size: about 340,000 compounds; about 1,000 (0.29%) were called active. A selection follows. Potency and affinity values are given separately. Values without a mark were called inactive. Cut-off read from the data, not from the text of the source: inconclusive = inhibition above about 27% without an active follow-up result; inactive = below that.
# Experiment: H1N1 influenza NS1A inhibitors, functional cell based assay (AID 504329)
# Settings: percent inhibition, at 12.5 µM, stronger effect = higher value
row,Compound,inhibition [%]
1,COc1ccc(C=C2C(=O)c3ccccc3C2=O)cc1O,16.6
2,COc1cc(C=C2C(=O)c3ccccc3C2=O)ccc1O,-20.5
3,CCn1c(C)nc2cc(C(=O)NN=Cc3ccccc3OC(F)F)ccc21,-6.28
4,CC(C)CN1CCC(=O)N(CCOc2ccccc2)CC1,2.95
5,CCCN1CCC(=O)N(CCOc2ccccc2)CC1,-8.48
6,Cc1ccc(-n2c(O)c(C=NC3CCS(=O)(=O)C3)c3ccccc3c2=O)c(C)c1 (stereo unspecified),9.46
7,O=C(CSc1ccc(-c2ccccn2)nn1)c1ccc(F)cc1,-9.8
8,Clc1ccc(-c2ccc(SCc3ccccn3)nn2)cc1,0.43
9,c1ccc(CSc2ccc(-c3cccnc3)nn2)nc1,-9.97
10,O=C(CSc1ccc(-c2ccccn2)nn1)c1ccc([N+](=O)[O-])cc1,27.3
11,c1cncc(CSc2ccc(-c3cccnc3)nn2)c1,0.64
12,c1ccc(CSc2ccc(-c3ccccn3)nn2)cc1,-2.51
13,Cc1onc(-c2ccc(Cl)cc2Cl)c1-c1csc(N/N=C/c2ccccc2)n1,-21.5
14,CN(C(=O)c1ccc(NC(=O)Cc2cccc(NC(=O)C3CCCN(C(=O)C4CCCCC4)C3)c2)cc1)C1CCCC1 (stereo unspecified),-1.36
15,CCS(=O)(=O)N1CCN(S(=O)(=O)c2ccc(S(=O)(=O)NC3CC3)cc2)CC1,7.16
16,Cc1ccc(NC(=O)COc2ccc(C(=O)c3ccccc3)cc2)c(O)c1,8.15
17,CCNC(=S)N1CCN(c2ccccc2OCC)CC1,0.76
18,Cc1ccc(CN2CCNC(=O)C2CC(=O)NCCCn2ncc3ccccc32)o1 (stereo unspecified),-1.25
19,CCO[C@H]1OC(C(=O)N2CCN(Cc3ccc4c(c3)OCO4)CC2)=C[C@@H](C2CCCCC2)[C@@H]1CCCO,8.35
20,CC(C)N(Cc1nc(-c2ccc(Cl)cc2)no1)Cc1nccn1C,-7.64
21,CCOC(=S)SCc1cn2cccc(C)c2n1,4.77

row,Compound,inhibition [%]
1,CNc1ccc(Oc2nc([N+](=O)[O-])nn2C)cc1,-2.73
2,Fc1ccc(/C=N/n2cnn(Cc3ccccc3Cl)c2=S)cc1,-7.06
3,O=C(CCCc1ccccc1)Nc1nncs1,0.92
4,O=S(=O)(NCC1COc2ccccc2O1)c1ccc2ccccc2c1 (stereo unspecified),1.74
5,Cn1c(/C(C#N)=C(\O)c2cccc(F)c2)nc2ccccc21,0.62
6,Cc1nc2sccn2c(=O)c1S(=O)(=O)N1CCN(c2cccc(C(F)(F)F)c2)CC1,3.59
7,CCN1CCCC1CNC(=O)c1ccc2c(c1)NC(=O)/C(=C\c1ccc(C)cc1)S2 (stereo unspecified),21.9
8,COc1ccc(/C=C2/Sc3ccc(C(=O)NCCCN4CCOCC4)cc3NC2=O)cc1OC,9.94
9,O=C(NCC1CCCN1S(=O)(=O)c1cccs1)c1ccccc1F (stereo unspecified),-4.78
10,CC(=O)Nc1ccc(S(=O)(=O)N2CCN(c3ccc(C)c(Cl)c3)CC2)cc1,-15.9
11,O=[N+]([O-])c1nn(-c2ccc3c(c2)OCCO3)n(O)c1=NC1CCCCC1,9.84
12,O=[N+]([O-])c1nn(-c2ccc3c(c2)OCCO3)n(O)c1=NC1CCCC1,15.3
13,O=[N+]([O-])c1nn(-c2ccccc2)[n+]([O-])c1N1CCN(c2ccccc2)CC1,0.82
14,CN=c1c([N+](=O)[O-])nn(-c2ccc3c(c2)OCCO3)n1O,2.75
15,C/C=C(\C)CN1CCN(c2ccccc2)CC1,-6.09
16,COc1cccc2c(Cl)c(CC=C(Cl)Cl)c(C)nc12,8.95
17,O=[N+]([O-])c1ccc(-[n+]2c(-c3ccccc3)cc(-c3ccccc3)cc2-c2ccccc2)cc1,0.94
18,O=[N+]([O-])c1ccc2c(c1)c(-c1ccccc1)nc1nncn12,-1.91
19,CCN(CC)CC(O)Cn1c(C)c(-c2ccccc2)c2cc([N+](=O)[O-])ccc21 (stereo unspecified),27.4
20,CC(C)n1c2ccccc2c2cc([N+](=O)[O-])ccc21,3.2
21,COc1ccc(S(=O)(=O)Nc2ccc3c(c2)C(=O)N([C@H](C)CO)C[C@H](C)[C@@H](CN(C)C(=O)Nc2ccccc2)O3)cc1,6.6

row,Compound,inhibition [%]
1,COc1ccc(Nc2nc3c([nH]2)c(=O)[nH]c(=O)n3C)cc1,-6.85
2,O=C(CN1C(=O)NC2(CCOc3ccccc32)C1=O)NCCc1ccc(F)cc1 (stereo unspecified),-8.82
3,N#CCCN1CCN(C2=NC(=O)/C(=C\c3cccs3)S2)CC1,8.67
4,CCOC(=O)c1ccccc1NC(=O)/C=C/c1cc(OC)c(OC)c(OC)c1,-4.73
5,COc1cccc([C@@H]2CC=C(C(=O)O)[C@H](c3ccc(Br)cc3)N2S(=O)(=O)c2ccc(C)cc2)c1,-4.53
6,CN(N=Nc1ccc([N+](=O)[O-])cc1)c1ccccc1,8.69
7,CCCCN(C)c1ccc([N+](=O)[O-])cc1,11.8
8,Cc1ccc(CSC2=NCCN2C(=O)c2ccc([N+](=O)[O-])cc2)cc1,5.18
9,COc1ccc([C@@H]2CC=C(C(=O)O)[C@H](c3ccccc3)N2S(=O)(=O)c2ccccc2C)cc1,-3.46
10,COc1ccc(/C=N/S(=O)(=O)c2cccs2)cc1,4.61
11,COc1ccc(-c2nsc3c(SCc4ccccc4)ncnc23)cc1,-10.6
12,COc1c(O)cc2oc(-c3ccc(O)c(O)c3)cc(=O)c2c1O,2.55
13,Cc1cc2oc(=O)cc(-c3cc4ccccc4o3)c2cc1O,-6.82
14,O=c1cc2oc3cc(O)c(O)cc3c(-c3ccccc3O)c-2cc1O,4.83
15,COc1ccc2c(=O)cc(-c3ccccc3F)oc2c1,-4.71
16,O=c1cc2oc3cc(O)c(O)cc3c(-c3ccccc3[N+](=O)[O-])c-2cc1O,20.1
17,COc1cc(-c2cc(=O)c3ccccc3o2)ccc1O,-19
18,Cc1ccccc1-c1cc(=O)c2c(O)cccc2o1,-13.3
19,COc1ccc(OC)c(-c2oc3ccccc3c(=O)c2O)c1,-8.28
